HepG2 tox-1 – HepG2 cytotoxicity, counter-screen for TGF-b inhibitors; HepG2 CAGA-GFP viability, ATP luminescence, 18 h; Potency, µM (series often up to 46.1 µM), for the others: at the highest dose activity change, negative = cytotoxicity, most hits filed as cytotoxic; 0.76% of 410,000 active; also: potency is read from the fitted curve at half-maximal effect
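HepG2 CAGA-GFP cells (1000/well, DMEM with 1% FBS) received compound, then TGF-beta at 500 pg/mL final, and were incubated 18 hours at 37 degrees C. Viability was read by CellTiter-Glo luminescence. Media-only wells were set as complete cell-killing and DMSO as no toxicity.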
TGFb SMAD3 inh – inhibitors of TGF-b signaling | AID 588855 | HepG2 CAGA-GFP TGF-b/SMAD3 reporter, GFP fluorescence, 18 h; TGF-beta stimulated, 500 pg/mL final | 1.2% of 410,000 active | Potency, µM (titrated, usually from 46.1 µM), inactives show top-dose activity, negative = inhibition, most hits filed as inhibitors; also: potency is read from the fitted curve at half-maximal effect; % is scaled to controls: 0 for no effect and ±100 for the full control effect; nearly all actives have a fitted effect of over 65% in size
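HEPG2 CAGA-GFP, 1000 cells/well; 2 h settle, 37 C; cpd via pin tool; TGF-b 500 pg/mL final; 18 h, 37 C; GFP imaging ex488/em500-530; %Activity normalised to -TGF-b and +DMSO controls; CRC fit, curve class.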
D3 antag – antagonists of human D3 dopamine receptor; D3R cells, DiscoveRx beta-arrestin luminescence, antagonist mode; active compounds read low; max response, negative = inhibition, %; 2.5% of 360,000 active; AID 652054; in the data active = max response below about -50%; inconclusive = no clear call, values can overlap the other calls; also: % is scaled to controls: 0 for no effect and ±100 for the full control effect
Target sequence (P35462 whole entry, looked up): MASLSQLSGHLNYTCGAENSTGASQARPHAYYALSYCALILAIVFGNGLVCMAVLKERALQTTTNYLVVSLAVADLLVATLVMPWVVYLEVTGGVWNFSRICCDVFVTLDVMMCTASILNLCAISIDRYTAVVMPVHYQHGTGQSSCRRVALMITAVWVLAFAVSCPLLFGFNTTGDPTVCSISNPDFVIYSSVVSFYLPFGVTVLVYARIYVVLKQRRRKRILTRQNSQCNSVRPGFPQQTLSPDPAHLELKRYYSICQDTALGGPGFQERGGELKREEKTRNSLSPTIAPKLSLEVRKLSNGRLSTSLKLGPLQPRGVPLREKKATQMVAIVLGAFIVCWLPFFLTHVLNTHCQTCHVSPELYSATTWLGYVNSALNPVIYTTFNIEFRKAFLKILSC
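Cells plated overnight at 1500 cells/well, then exposed to library compounds with dopamine controls for 90 minutes at 37 degrees C. DiscoveRx reagent added for 30–60 minutes at room temperature; luminescence read, quantitative HTS format.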
DRD3 agonist – D3 dopamine receptor (human) agonism. P35462. max activation, %. 0.58% of 410,000 active. D3R DiscoveRx beta-arrestin cells, luminescence, 90 min. AID 652048; in the data active = max activation above about 30%; also: 0% is about no effect
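Agonist-mode cell screen: cells plated at 1500/well and incubated overnight at 37 °C, then exposed to library compounds for 90 min at 37 °C. Detection reagent was added for 30–60 min at room temperature, and luminescence was read.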
ATXN2 expr inh – inhibitors of ATXN2 expression; 0.72% of 360,000 active; AID 1745845; Potency, µM (series often up to 57 µM), for the others: at the highest dose activity change, negative = inhibition, actives largely listed as inhibitors; HEK-293 ATXN2-luciferase reporter, luminescence, 24 h; also: potency is read from the fitted curve at half-maximal effect; % is scaled to controls: 0 for no effect and ±100 for the full control effect; nearly all actives have a fitted effect of over 55% in size
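qHTS (up to 57 uM final) was run with 24 h compound exposure of reporter cells at 37 °C. Each well was multiplexed: SteadyGlo luminescence measured ATXN2-luciferase expression after a fluorogenic Gly-Phe-AFC viability readout (25 uM final).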
ATXN viability – viability counter-screen for ATXN expression inhibitors. S2 cells (HEK-293 line with an ATXN2-luciferase reporter) viability, CellTiter-Fluor protease fluorescence, 24 h. Potency, µM (highest dose often 56.7 µM), usual class: cytotoxic. 0.49% of 400,000 active. AID 651635; also: potency is read from the fitted curve at half-maximal effect; nearly all actives have a fitted effect of over 40% in size
TGFb confirm – confirmation of TGF-b signaling inhibitors in HepG2 reporter cells | 63% of 1,600 active | HepG2 CAGA-GFP TGF-b reporter, GFP fluorescence, 18 h; cells stimulated with TGF-beta, 500 pg/mL | Potency, µM (top dose mostly 46.1 µM), for the others: at the highest dose activity, negative = inhibition, most hits filed as inhibitors | shares compounds with TGFb SMAD3 inh | AID 720534; also: potency is read from the fitted curve at half-maximal effect; % is scaled to controls: 0 for no effect and ±100 for the full control effect; nearly all actives have a fitted effect of over 65% in size
HepG2 tox-2 – toxic to HepG2 cells in TGF-b counterscreen; shares compounds with TGFb SMAD3 inh; 27% of 1,600 active; HepG2 CAGA-GFP viability, ATP luminescence, 18 h; cells stimulated with TGF-beta, 500 pg/mL; Potency, µM (doses to about 46.1 µM), for inactives: top-dose activity, negative = cytotoxicity, actives largely listed as inhibitors; also: potency is read from the fitted curve at half-maximal effect; % is scaled to controls: 0 for no effect and ±100 for the full control effect; nearly all actives have a fitted effect of over 70% in size
TGFb CCL64 inh – TGF-b inhibition, CCL64 orthogonal assay; shares compounds with TGFb SMAD3 inh; CCL64 CAGA-GFP reporter, TGF-b stimulated, GFP fluorescence, 18 h; Potency, µM (highest dose often 46.1 µM), inactives show at the highest dose activity, negative = inhibition, most hits filed as inhibitors; 41% of 1,600 active; AID 720536; also: potency is read from the fitted curve at half-maximal effect; nearly all actives have a fitted effect of over 65% in size
TGFb COP inh – validation of TGF-b inhibitors in HepG2 COP promoter reporter | shares compounds with TGFb SMAD3 inh | HepG2 COP-GFP TGF-b reporter, GFP fluorescence, 18 h; cells stimulated by added recombinant TGF-beta | Potency, µM (series often up to 46.1 µM), for the others: top-dose activity, negative = inhibition, usual class: inhibitors | 3% of 1,600 active | AID 720537; also: potency is read from the fitted curve at half-maximal effect; nearly all actives have a fitted effect of over 70% in size
* marks the source's active call; other numbers are inactive results; [ ] = another dose, or the depositor's remark. The list is not random: actives were taken first. Their share in the collection is about 4.8%. Unless noted, calls follow the shape of the dose curve; as a rule, active = well fitted curve in the direction sought with a large enough effect; inconclusive = small, poorly fitted or top-dose-only effect, or another doubt; inactive = no such curve, though single readings can be large; an effect the other way counts as inactive or inconclusive.

Results for O=C1C(Nc2ccc(O)cc2)=C/C(=N/S(=O)(=O)c2cccs2)c2ccccc21 ?
HepG2 tox-1: 1.1µM*; TGFb SMAD3 inh: 1µM*; D3 antag: -85*; DRD3 agonist: -31; ATXN2 expr inh: 4µM*; ATXN viability: 8.9µM*; TGFb confirm: 0.65µM*; HepG2 tox-2: 1µM*; TGFb CCL64 inh: 3.7µM*; TGFb COP inh: 1µM*

How did CCc1ccccc1N1CCN(S(=O)(=O)c2cc(OC)ccc2OC)CC1 do in these assays?
HepG2 tox-1: -3%; TGFb SMAD3 inh: inconclusive; D3 antag: -2; DRD3 agonist: 1; ATXN2 expr inh: 10%; ATXN viability: inactive; TGFb confirm: 26µM*; HepG2 tox-2: inconclusive; TGFb CCL64 inh: inconclusive; TGFb COP inh: 27%

What do the screens show for `Cc1ccc2scc(N3CCN(c4ccc(F)cc4)CC3)c(=O)c2c1`?
HepG2 tox-1: -16%; TGFb SMAD3 inh: -9%; DRD3 agonist: -17; ATXN2 expr inh: -20%; ATXN viability: inconclusive

What do the screens show for `CCN(CC)C(=O)c1nc[nH]c1C(=O)N1CCN(c2ccccc2)CC1`?
HepG2 tox-1: 4%; TGFb SMAD3 inh: inconclusive; D3 antag: 16; DRD3 agonist: 8; ATXN2 expr inh: 8%; ATXN viability: inactive; TGFb confirm: -5%; HepG2 tox-2: 3%; TGFb CCL64 inh: 8%; TGFb COP inh: 18%

How did Cc1ccccc1C(=O)N1CCN(c2ccc(NC(=O)c3ccc([N+](=O)[O-])o3)cc2)CC1 do in these assays?
HepG2 tox-1: 1.1µM*; TGFb SMAD3 inh: 3.2µM*; D3 antag: -72*; DRD3 agonist: -9; ATXN2 expr inh: -28%; ATXN viability: inconclusive; TGFb confirm: 6.5µM*; HepG2 tox-2: 16µM*; TGFb CCL64 inh: -7%; TGFb COP inh: inconclusive

Results for C[C@@H]1CCCCO[C@H](CN(C)Cc2ccc(Cl)c(Cl)c2)[C@H](C)CN([C@@H](C)CO)C(=O)c2cc(NC(=O)Nc3ccc(F)cc3)ccc2O1 ?
HepG2 tox-1: -23%; TGFb SMAD3 inh: 10µM*; D3 antag: -23; DRD3 agonist: -4; ATXN2 expr inh: inconclusive; ATXN viability: inconclusive; TGFb confirm: 5.8µM*; HepG2 tox-2: inconclusive; TGFb CCL64 inh: 5.8µM*; TGFb COP inh: 48%

Results for O=C(Cc1ccccc1)N1CCCC(c2nc(-c3ccc(S(=O)(=O)N4CCCC4)cc3)no2)C1 (configuration not stated) ?
HepG2 tox-1: -35%; TGFb SMAD3 inh: -19%; D3 antag: 9; DRD3 agonist: 26; ATXN2 expr inh: -19%; ATXN viability: inconclusive

How did CCOc1ccccc1C1C2=C(COC2=O)Nc2cc3c(cc21)OCO3 (configuration not stated) do in these assays?
HepG2 tox-1: 0%; TGFb SMAD3 inh: 7.1µM*; D3 antag: -4; DRD3 agonist: -9; ATXN2 expr inh: 20%; ATXN viability: inconclusive; TGFb confirm: 3.3µM*; HepG2 tox-2: -23%; TGFb CCL64 inh: 1.8µM*; TGFb COP inh: -24%

Results for CCN1CCN(c2ccc(S(=O)(=O)N3CCCCC3)cc2NC(=O)c2ccc([N+](=O)[O-])s2)CC1 ?
HepG2 tox-1: -43%; TGFb SMAD3 inh: 8.9µM*; D3 antag: inconclusive; DRD3 agonist: -3; ATXN2 expr inh: 25µM*; ATXN viability: inconclusive; TGFb confirm: 16µM*; HepG2 tox-2: inconclusive; TGFb CCL64 inh: inconclusive; TGFb COP inh: inconclusive

How did CCC(CO)Oc1cc(NC(=O)c2cccc([N+](=O)[O-])c2)c2ncn(C(C)C)c2c1 (configuration not stated) do in these assays?
HepG2 tox-1: -11%; TGFb SMAD3 inh: 3%; D3 antag: -21; DRD3 agonist: 0; ATXN2 expr inh: -14%; ATXN viability: inactive

How did CCC(c1nnnn1CCc1ccccc1)N1CCN(c2ccc(OC)cc2)CC1 (configuration not stated) do in these assays?
HepG2 tox-1: -12%; TGFb SMAD3 inh: -8%; D3 antag: -17; DRD3 agonist: 3; ATXN2 expr inh: -5%; ATXN viability: inactive

Results for Cc1cccc(N2CCN(CC(=O)NCC3CCCCC3)CC2)c1C ?
HepG2 tox-1: -38%; TGFb SMAD3 inh: 10µM*; D3 antag: -63*; DRD3 agonist: -6; ATXN2 expr inh: -20%; ATXN viability: inactive; TGFb confirm: -24%; HepG2 tox-2: -6%; TGFb CCL64 inh: inconclusive; TGFb COP inh: 12%

How did COc1ccccc1/C=C/C(=O)N1CCc2cc(OC)c(OC)cc2C1C (configuration not stated) do in these assays?
HepG2 tox-1: -19%; TGFb SMAD3 inh: 14µM*; D3 antag: 2; DRD3 agonist: 2; ATXN2 expr inh: -24%; ATXN viability: inactive; TGFb confirm: 12µM*; HepG2 tox-2: inconclusive; TGFb CCL64 inh: -24%; TGFb COP inh: 45%

Results for Cc1cc(C)cc(NC(=O)Cn2c(=O)oc3cc(S(=O)(=O)N4CCC(C)CC4)ccc32)c1 ?
HepG2 tox-1: 7.9µM*; TGFb SMAD3 inh: 7.9µM*; D3 antag: -26; DRD3 agonist: 1; ATXN2 expr inh: inconclusive; ATXN viability: inactive; TGFb confirm: inconclusive; HepG2 tox-2: -22%; TGFb CCL64 inh: inconclusive; TGFb COP inh: 8%

How did CCOC(=O)c1ccccc1NC(=O)Cn1cc(C(=O)c2cccc(OC)c2)c(=O)c2ccc(C)nc21 do in these assays?
HepG2 tox-1: -46%; TGFb SMAD3 inh: 2%; DRD3 agonist: 1; ATXN2 expr inh: 11%; ATXN viability: inactive

How did O=C(NCc1ccco1)c1nc2c(nnn2Cc2ccccc2Cl)c(=O)[nH]1 do in these assays?
HepG2 tox-1: -34%; TGFb SMAD3 inh: 2.8µM*; D3 antag: 27; DRD3 agonist: 13; ATXN2 expr inh: 16µM*; ATXN viability: inconclusive; TGFb confirm: 5.8µM*; HepG2 tox-2: inconclusive; TGFb CCL64 inh: 8.2µM*; TGFb COP inh: 27%

Screens from PubChem.
